Common to all, as to settings: mRNA level, 48 h; actives raise or lower the signal
Read-out in experiment [1]: Nuclear factor NF-kappa-B p105 subunit (Homo sapiens) (UniProt P19838)
Nature of the experiment: LTEA_HepaRG_NFKB1: Life Technologies and Expression Analysis (LTEA) Assay for Nuclear Factor Kappa B Subunit 1 (NFKB1) using HepaRG (AID 2283521). In outline: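 Differentiated human HepaRG cells in serum-free induction medium with 0.5% DMSO were exposed for 48 h to eight half-log concentrations, top 100 uM, in duplicate. NFKB1 mRNA measured by Fluidigm TaqMan qRT-PCR, normalised to ACTB, GAPDH and POLR2A; bidirectional fit versus DMSO.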

Read-out in experiment [2]: Protein phosphatase 2A (PPP2R4), PTPA (gene 5524)
Kind of experiment: LTEA_HepaRG_PPP2R4: Life Technologies and Expression Analysis (LTEA) Assay for Protein phosphatase 2A (PPP2R4) using HepaRG (AID 2283522). In outline: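 Using HepaRG cultures maintained in 0.5% DMSO, chemicals are tested 48 h at up to 100 uM in duplicate. Induction or suppression of PPP2R4 mRNA, measured by qRT-PCR, is fitted bidirectionally against the vehicle baseline.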

Read-out in experiment [3]: Phosphatase and tensin (PTEN), PTEN (gene 5728)
Kind of experiment: LTEA_HepaRG_PTEN: Life Technologies and Expression Analysis (LTEA) Assay for Phosphatase and tensin (PTEN) using HepaRG (AID 2283523). In outline: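 Read-out: TaqMan qRT-PCR of PTEN transcript, normalized to three housekeeping genes, fitted in both directions against 0.5% DMSO. Differentiated human HepaRG cultures received chemicals for 48 h, eight-point half-log series topping at 100 uM.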

Read-out in experiment [4]: solute carrier (SLC22A1), SLC22A1 (gene 6580)
Kind of experiment: LTEA_HepaRG_SLC22A1: Life Technologies and Expression Analysis (LTEA) Assay for solute carrier (SLC22A1) using HepaRG (AID 2283524). In short, it runs like this: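 Transcript level of SLC22A1 quantified by qRT-PCR (normalized to three housekeeping genes) after 48 h chemical exposure of HepaRG cells, eight concentrations up to 100 µM, half-log steps, 0.5% DMSO vehicle. Gain or loss relative to DMSO fitted bidirectionally.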

Read-out in experiment [5]: Pyruvate Dehydrogenase Kinase 4 (PDK4), PDK4 (gene 5166)
Nature of the experiment: LTEA_HepaRG_PDK4: Life Technologies and Expression Analysis (LTEA) Assay for Pyruvate Dehydrogenase Kinase 4 (PDK4) using HepaRG (AID 2283525). In short, it runs like this: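 Readout is qRT-PCR of PDK4 transcript, normalized to three housekeeping genes, with bidirectional fitting against 0.5% DMSO vehicle. Differentiated HepaRG cells were treated 48 h in serum-free induction medium, duplicate wells, eight-point half-log series topping at 100 uM.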

Read-out in experiment [6]: NAD(P)H dehydrogenase [quinone] 1 (NQO1), NQO1 (gene 1728)
Nature of the experiment: LTEA_HepaRG_NQO1: Life Technologies and Expression Analysis (LTEA) Assay for NAD(P)H dehydrogenase [quinone] 1 (NQO1) using HepaRG (AID 2283526). In outline: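 In this assay, gene expression is read by qRT-PCR after 48 h exposure of HepaRG cells to eight concentrations (max 100 uM, half-log) in 0.5% DMSO. Each chemical runs in duplicate, and activity is scored relative to vehicle.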

Read-out in experiment [7]: Nuclear factor erythroid 2-related factor 2 (Homo sapiens) (UniProt Q16236)
Kind of experiment: LTEA_HepaRG_NFE2L2: Life Technologies and Expression Analysis (LTEA) Assay for Nuclear factor erythroid 2-related factor 2 (NFE2L2) Transcription Factor using HepaRG (AID 2283527).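 Further: TaqMan qRT-PCR transcript level normalised to ACTB GAPDH and POLR2A housekeeping genes.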 In outline: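 NFE2L2 transcript level was read by qRT-PCR (housekeeping ACTB/GAPDH/POLR2A normalisation) after 48 h chemical treatment of HepaRG in serum-free induction medium. Duplicate 8-point half-log curves, top 100 uM, 0.5% DMSO vehicle; up- or down-regulation fitted against vehicle.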

Read-out in experiment [8]: succinate dehydrogenase complex iron sulfur subunit B (SDHB), SDHB (gene 6390)
Nature of the experiment: LTEA_HepaRG_SDHB: Life Technologies and Expression Analysis (LTEA) Assay for succinate dehydrogenase complex iron sulfur subunit B (SDHB) using HepaRG (AID 2283528). In short, it runs like this: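 HepaRG cells (~100,000/well, plated 48 h) exposed in duplicate for 48 h in serum-free induction medium to 8-point half-log series from 100 uM in 0.5% DMSO; mRNA by qRT-PCR normalised to ACTB, GAPDH, POLR2A; bidirectional fit versus DMSO.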

Read-out in experiment [9]: Signal transducer and activator of transcription 3 (Homo sapiens) (UniProt P40763)
Kind of experiment: LTEA_HepaRG_STAT3: Life Technologies and Expression Analysis (LTEA) Assay for Signal transducer and activator of transcription (STAT3) using HepaRG (AID 2283529). In outline:
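STAT3 transcript quantified by qRT-PCR against three housekeeping genes (ACTB, GAPDH, POLR2A), fitted both directions relative to DMSO. HepaRG cultures exposed 48 h to eight half-log concentrations, top 100 uM, 0.5% DMSO, serum-free induction medium.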

Read-out in experiment [10]: solute carrier (SLCO1B1), SLCO1B1 (gene 10599)
Nature of the experiment: LTEA_HepaRG_SLCO1B1: Life Technologies and Expression Analysis (LTEA) Assay for solute carrier (SLCO1B1) using HepaRG (AID 2283530). In short, it runs like this: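 SLCO1B1 transcript levels were quantified by TaqMan qRT-PCR using three housekeeping genes for normalization. This followed 48 h chemical exposure (100 uM top, half-log, 8 points, 0.5% DMSO) of HepaRG liver cells, with gain or loss fitted relative to DMSO.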

Read-out in experiment [11]: sulfotransferase 2A1 (SULT2A1), SULT2A1 (gene 6822)
Nature of the experiment: LTEA_HepaRG_SULT2A1: Life Technologies and Expression Analysis (LTEA) Assay for sulfotransferase 2A1 (SULT2A1) using HepaRG (AID 2283531). In outline: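 Expression change of SULT2A1, by qRT-PCR with three housekeeping-gene normalization, was scored bidirectionally versus DMSO. Cells: differentiated HepaRG, dosed in duplicate for 48 h across 8 points, highest 100 µM, half-log dilution, 0.5% DMSO.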

Read-out in experiment [12]: Transforming Growth Factor (TGFB1), TGFB1 (gene 7040)
Nature of the experiment: LTEA_HepaRG_TGFB1: Life Technologies and Expression Analysis (LTEA) Assay for Transforming Growth Factor (TGFB1) Transporter using HepaRG (AID 2283533). In outline:
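TGFB1 transcript measured by qRT-PCR with normalisation to three housekeeping genes (ACTB, GAPDH, POLR2A); human HepaRG line treated in duplicate for 48 hr with an 8-point series topping at 100 uM, 0.5% DMSO vehicle, bidirectionally fitted.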

Read-out in experiment [13]: TIMP1, TIMP1 (gene 7076)
Kind of experiment: LTEA_HepaRG_TIMP1: Life Technologies and Expression Analysis (LTEA) Assay for TIMP1 using HepaRG (AID 2283534). In short, it runs like this:
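Bidirectional change in TIMP1 transcript versus 0.5% DMSO, measured by TaqMan qRT-PCR with three housekeeping genes for normalization. HepaRG human liver cells dosed 48 h in duplicate, top concentration 100 uM with half-log dilutions.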

Read-out in experiment [14]: Tumor necrosis factor receptor 1 (TNFRSF1A), TNFRSF1A (gene 7132)
Nature of the experiment: LTEA_HepaRG_TNFRSF1A: Life Technologies and Expression Analysis (LTEA) Assay for Tumor necrosis factor receptor 1 (TNFRSF1A) using HepaRG (AID 2283535). In short, it runs like this: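 mRNA measured by qRT-PCR (TaqMan, Fluidigm arrays) against ACTB/GAPDH/POLR2A housekeepers after 48 h chemical exposure of HepaRG cells. Top concentration 100 uM, half-log 8-point series, duplicates; vehicle 0.5% DMSO, both fit directions.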

Read-out in experiment [15]: UDP glucuronosyltransferase (UGT1A1), UGT1A1 (gene 54658)
Nature of the experiment: LTEA_HepaRG_UGT1A1: Life Technologies and Expression Analysis (LTEA) Assay for UDP glucuronosyltransferase (UGT1A1) using HepaRG (AID 2283538). In outline:
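mRNA induction or loss of UGT1A1, by TaqMan qRT-PCR, in duplicate HepaRG wells after 48 h exposure to half-log dilutions topping at 100 uM; DMSO (0.5%) served as baseline.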

Read-out in experiment [16]: UDP glucuronosyltransferase (UGT1A6), UGT1A6 (gene 54578)
Nature of the experiment: LTEA_HepaRG_UGT1A6: Life Technologies and Expression Analysis (LTEA) Assay for UDP glucuronosyltransferase (UGT1A6) using HepaRG (AID 2283539). In short, it runs like this: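 Expression was quantified by TaqMan qRT-PCR on Fluidigm arrays with ACTB/GAPDH/POLR2A normalization and bidirectional fitting against 0.5% DMSO. HepaRG cells (~100,000/well) were treated in duplicate for 48 h at eight half-log concentrations up to 100 uM in serum-free induction medium.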

Read-out in experiment [17]: X-box binding protein 1 (XBP1), XBP1 (gene 7494)
Kind of experiment: LTEA_HepaRG_XBP1: Life Technologies and Expression Analysis (LTEA) Assay for X-box binding protein 1 (XBP1) using HepaRG (AID 2283540). In outline: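 XBP1 transcript by qRT-PCR (housekeeping-normalized: ACTB, GAPDH, POLR2A) after 48 h chemical treatment of HepaRG cells, 8-point half-log series topping at 100 uM, vehicle 0.5% DMSO. Gain and loss of signal fitted relative to DMSO.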

Read-out in experiment [18]: Transforming Growth Factor (TGFA), TGFA (gene 7039)
Kind of experiment: LTEA_HepaRG_TGFA: Life Technologies and Expression Analysis (LTEA) Assay for Transforming Growth Factor (TGFA) using HepaRG (AID 2283532). In short, it runs like this: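 TGFA transcript quantified by qRT-PCR (Fluidigm arrays) against three housekeeping genes, after 48 hours chemical treatment of HepaRG cells. Top concentration 100 uM with half-log dilutions, 8 points, duplicates, 0.5% DMSO.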

Read-out in experiment [19]: Thyroid Hormone Responsive (THRSP), THRSP (gene 7069)
Nature of the experiment: LTEA_HepaRG_THRSP: Life Technologies and Expression Analysis (LTEA) Assay for Thyroid Hormone Responsive (THRSP) using HepaRG (AID 2283536). In outline:
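THRSP transcript quantified by Fluidigm qRT-PCR against three housekeeping genes after 48 h chemical exposure of HepaRG cells in serum-free induction medium; eight-point half-log series, top 100 uM, 0.5% DMSO vehicle, duplicate wells.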

Read-out in experiment [20]: Cellular tumor antigen p53 (Homo sapiens) (UniProt P04637)
Kind of experiment: LTEA_HepaRG_TP53: Life Technologies and Expression Analysis (LTEA) Assay for Tumor Protein P53 (TP53) using HepaRG (AID 2283537). In outline:
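Differentiated HepaRG cells in serum-free induction medium exposed 48 h in duplicate to 8 half-log concentrations, top 100 uM, 0.5% DMSO. TP53 mRNA by TaqMan qRT-PCR (Fluidigm), normalized to ACTB, GAPDH, POLR2A; fitted bidirectionally versus DMSO.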

Calls of active or inactive are those of the source. How the source made its calls: active means hit-call score of the fitted dose curve at least 0.9, where 1 is the maximum; inactive means score below 0.9.

Nuclear factor erythroid 2-related factor 2 (Homo sapiens), sequence (Q16236 whole entry, looked up): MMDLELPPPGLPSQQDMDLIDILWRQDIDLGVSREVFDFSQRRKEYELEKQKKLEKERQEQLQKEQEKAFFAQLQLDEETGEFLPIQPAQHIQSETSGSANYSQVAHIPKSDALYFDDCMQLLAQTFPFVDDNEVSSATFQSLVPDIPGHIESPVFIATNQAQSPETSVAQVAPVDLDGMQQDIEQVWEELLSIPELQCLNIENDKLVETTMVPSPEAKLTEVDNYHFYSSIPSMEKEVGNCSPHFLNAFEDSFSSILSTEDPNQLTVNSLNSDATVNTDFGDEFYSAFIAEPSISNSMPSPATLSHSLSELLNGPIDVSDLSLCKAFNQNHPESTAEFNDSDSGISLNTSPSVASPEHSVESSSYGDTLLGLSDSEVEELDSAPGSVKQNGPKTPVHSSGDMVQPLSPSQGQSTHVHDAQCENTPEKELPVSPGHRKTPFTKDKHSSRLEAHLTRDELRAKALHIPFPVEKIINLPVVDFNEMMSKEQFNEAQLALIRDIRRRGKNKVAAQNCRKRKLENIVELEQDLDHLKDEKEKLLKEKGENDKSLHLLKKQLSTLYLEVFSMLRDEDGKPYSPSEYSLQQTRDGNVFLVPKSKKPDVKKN
Signal transducer and activator of transcription 3 (Homo sapiens), sequence (P40763 whole entry, looked up): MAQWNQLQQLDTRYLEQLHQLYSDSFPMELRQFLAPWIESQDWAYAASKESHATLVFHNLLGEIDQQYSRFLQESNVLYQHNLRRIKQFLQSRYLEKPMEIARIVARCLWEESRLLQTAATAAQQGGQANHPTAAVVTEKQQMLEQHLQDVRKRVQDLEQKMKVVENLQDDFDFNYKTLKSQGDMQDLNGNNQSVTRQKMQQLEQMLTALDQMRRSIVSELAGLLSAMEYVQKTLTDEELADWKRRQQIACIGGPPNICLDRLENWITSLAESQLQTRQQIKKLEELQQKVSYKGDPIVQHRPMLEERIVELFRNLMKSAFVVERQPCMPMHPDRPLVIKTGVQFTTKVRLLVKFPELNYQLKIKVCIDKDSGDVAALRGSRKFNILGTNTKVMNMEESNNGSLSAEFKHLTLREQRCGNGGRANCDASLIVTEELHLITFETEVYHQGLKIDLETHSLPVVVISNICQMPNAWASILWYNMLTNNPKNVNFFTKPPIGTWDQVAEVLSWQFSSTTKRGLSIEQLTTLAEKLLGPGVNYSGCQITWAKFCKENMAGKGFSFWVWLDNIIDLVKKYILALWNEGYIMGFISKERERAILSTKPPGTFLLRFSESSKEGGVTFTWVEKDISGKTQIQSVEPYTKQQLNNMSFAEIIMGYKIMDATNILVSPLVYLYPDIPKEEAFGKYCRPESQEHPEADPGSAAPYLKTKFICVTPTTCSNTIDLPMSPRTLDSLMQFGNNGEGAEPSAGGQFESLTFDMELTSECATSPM
Nuclear factor NF-kappa-B p105 subunit (Homo sapiens), sequence (P19838 whole entry, looked up): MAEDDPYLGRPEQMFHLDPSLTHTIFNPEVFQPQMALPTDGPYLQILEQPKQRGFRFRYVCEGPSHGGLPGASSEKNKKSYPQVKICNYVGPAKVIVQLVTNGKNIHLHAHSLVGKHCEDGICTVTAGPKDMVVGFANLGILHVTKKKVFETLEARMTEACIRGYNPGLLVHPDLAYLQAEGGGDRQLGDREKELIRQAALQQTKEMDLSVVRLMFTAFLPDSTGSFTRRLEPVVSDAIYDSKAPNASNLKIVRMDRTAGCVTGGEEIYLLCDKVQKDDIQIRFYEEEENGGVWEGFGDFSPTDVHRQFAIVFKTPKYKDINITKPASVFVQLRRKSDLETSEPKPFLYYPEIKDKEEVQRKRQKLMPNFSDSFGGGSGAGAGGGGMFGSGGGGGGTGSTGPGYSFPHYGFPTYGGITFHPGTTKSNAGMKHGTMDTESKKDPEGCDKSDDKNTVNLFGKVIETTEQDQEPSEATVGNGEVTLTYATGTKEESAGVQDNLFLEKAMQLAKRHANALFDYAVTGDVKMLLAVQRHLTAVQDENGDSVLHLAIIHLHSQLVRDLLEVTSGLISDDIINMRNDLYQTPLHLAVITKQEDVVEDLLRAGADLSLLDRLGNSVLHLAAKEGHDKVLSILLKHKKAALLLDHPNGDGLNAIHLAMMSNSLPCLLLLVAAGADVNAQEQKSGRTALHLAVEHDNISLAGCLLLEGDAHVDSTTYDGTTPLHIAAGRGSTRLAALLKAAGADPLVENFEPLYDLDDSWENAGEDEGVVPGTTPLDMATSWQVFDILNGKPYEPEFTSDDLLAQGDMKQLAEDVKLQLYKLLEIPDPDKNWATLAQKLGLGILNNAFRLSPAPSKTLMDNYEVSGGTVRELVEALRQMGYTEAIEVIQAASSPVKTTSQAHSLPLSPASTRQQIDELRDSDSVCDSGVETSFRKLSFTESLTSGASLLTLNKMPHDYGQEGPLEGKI
Cellular tumor antigen p53 (Homo sapiens), sequence (P04637 whole entry, looked up): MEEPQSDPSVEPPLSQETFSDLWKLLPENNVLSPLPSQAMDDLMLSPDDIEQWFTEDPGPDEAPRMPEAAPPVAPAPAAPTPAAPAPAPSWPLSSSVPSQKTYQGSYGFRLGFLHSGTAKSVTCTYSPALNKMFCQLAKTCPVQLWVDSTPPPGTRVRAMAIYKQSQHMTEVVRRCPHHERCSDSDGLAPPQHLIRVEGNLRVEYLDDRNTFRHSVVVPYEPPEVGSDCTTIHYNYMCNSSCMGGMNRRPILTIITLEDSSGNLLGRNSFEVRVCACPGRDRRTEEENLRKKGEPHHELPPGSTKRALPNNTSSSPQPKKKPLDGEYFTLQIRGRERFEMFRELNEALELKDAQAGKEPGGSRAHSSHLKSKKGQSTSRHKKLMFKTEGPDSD

Regarding `O=S(=O)(O)c1ccc(N=Nc2c(O)ccc3cc(S(=O)(=O)O)ccc23)cc1`, the call in experiment [1], in experiment [2], in experiment [3], in experiment [4], in [5] and in experiment [6] was inactive. Further, the compound was called inactive in experiment [7], in experiment [8], in [9], in [10], in [11] and in experiment [12]. Moreover, the compound was called inactive in [13], in [14], in experiment [15], in experiment [16] and in experiment [17].
Broadly, the AC50 is the concentration giving half of the maximal activity seen. For the compound `C=CCc1cc(S(=O)(=O)c2ccc(O)c(CC=C)c2)ccc1O`, the result in experiment [1], in [2], in experiment [6], in experiment [7], in experiment [8] and in experiment [9] was inactive. Moreover, the call in experiment [18], in experiment [12], in experiment [13], in experiment [14] and in [15] was inactive. Further, the AC50 in [3] was 50 µM (active); in experiment [4], 89 µM (active); in [5], 81.1 µM (active); in [10] it was 85.4 µM (active); in [11] it was 81.2 µM (active); in [19] it was 88.4 µM (active). Besides, the AC50 in experiment [16] was 80.7 µM (active); in [17], 66.7 µM (active).
Consider `NNC(=O)c1ccncc1`, for which the compound was called inactive in experiment [1], in experiment [2], in [3], in experiment [4], in experiment [5] and in experiment [6]. For the same compound, the call in experiment [7], in experiment [8], in experiment [9], in [10], in [11] and in [12] was inactive. Further, the outcome in [13], in experiment [14], in [20], in experiment [15], in experiment [16] and in experiment [17] was inactive.

For the origin of these results see PubChem BioAssay (EPA / NIEHS).
